Source: PubChem (several laboratories)
MEKK2 WT-MEK5 – raises or lowers MEK5 binding to wildtype human MEKK2 PB1 domain; hit rate 1.1% among 290,000; bead flow cytometry, Alexa488-MEK5 binding to MEKK2 WT; actives lie on both sides; binding response (% of control), % at 10 µM; AID 1531; Q9Y2U5; in the data active means binding response below about 67% or above about 130%; inconclusive means no clear call, values can overlap the other calls; inactive means in between
Rce1 inhib – blocks yeast Ras-converting enzyme; hit rate 0.27% among 290,000; calls only; yeast membranes, quenched prenylated peptide cleavage fluorescence;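 active means fall in fluorescence gain of 50% or more versus controls, with final raw signal at or below 3038400; inconclusive means same 50% fall but final raw signal above 3038400; inactive means fall in fluorescence gain under 50%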;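 further: plate controls were neutral control wells for no effect and wells lacking membranes for full effect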
MEKK3 PB1 HTS – MEKK3-MEK5 PB1 interaction, increase or decrease; Q99759; binding response (% of control), % at 10 µM; AID 1529; bead-based flow cytometry, Alexa488-MEK5 binding to MEKK3; actives lie on both sides; 0 = blocked by unlabeled MEK5, 100 = vehicle; hit rate 1.4% among 290,000;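 active means binding response more than 3 SD above or below the average of its plate-row segment, actives on both sides; inconclusive means wells at one plate position flagged as instrument error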;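 further: Alexa488 bead fluorescence after subtracting the streptavidin-only scavenger bead signal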
Target sequence (Q99759 whole entry, looked up): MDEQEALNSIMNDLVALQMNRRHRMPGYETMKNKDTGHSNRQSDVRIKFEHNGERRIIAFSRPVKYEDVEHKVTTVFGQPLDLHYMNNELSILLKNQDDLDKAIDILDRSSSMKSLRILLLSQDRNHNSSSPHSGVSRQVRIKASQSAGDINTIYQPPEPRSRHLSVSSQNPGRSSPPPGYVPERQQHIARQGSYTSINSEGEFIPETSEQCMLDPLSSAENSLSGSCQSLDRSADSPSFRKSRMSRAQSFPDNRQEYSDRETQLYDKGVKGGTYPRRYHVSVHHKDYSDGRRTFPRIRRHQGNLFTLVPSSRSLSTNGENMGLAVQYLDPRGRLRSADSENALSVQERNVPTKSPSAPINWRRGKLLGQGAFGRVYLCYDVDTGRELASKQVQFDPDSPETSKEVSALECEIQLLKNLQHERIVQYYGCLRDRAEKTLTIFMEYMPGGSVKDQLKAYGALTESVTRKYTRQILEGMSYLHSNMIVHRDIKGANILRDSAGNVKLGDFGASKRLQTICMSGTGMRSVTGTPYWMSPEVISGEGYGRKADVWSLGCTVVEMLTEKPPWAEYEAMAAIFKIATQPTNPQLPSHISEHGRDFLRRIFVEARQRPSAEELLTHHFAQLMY
UBC13 inh – human UBC13 polyubiquitination inhibition. P61088. UBC13 polyubiquitin chain formation, TR-FRET. inhibition, % at 20 µM. hit rate 0.47% among 330,000; in the data active means inhibition above about 45%, passing the limit was not always enough; inconclusive means no clear call, values can overlap the other calls
MEKK2 mut-MEK5 – signal of MEK5 binding to mutant human MEKK2 PB1 domain; bead flow cytometry, Alexa488-MEK5 binding to MEKK2 mutant; percent response, % at 10 µM; hit rate 0.35% among 290,000; AID 1530; in the data active means percent response above about 24%, passing the limit was not always enough
Casp3 UBC13 ctr – caspase-3 inhibition (UBC13 counter-screen) | shares compounds with UBC13 inh | Recombinant caspase-3, Caspase-Glo 3/7 luminescence, 60 min | inhibition, % at 20 µM | hit rate 4% among 1,400;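 active means mean inhibition across replicates above about 26%, limit read from the data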;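 further: plate controls were DMSO with caspase-3 for no effect and DMSO wells lacking enzyme for full effect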
UBC13 conf – confirmation of human UBC13 polyubiquitin inhibitors; shares compounds with UBC13 inh; UBC13 polyubiquitination, TR-FRET, biochemical; inhibition, % at 10 µM; hit rate 68% among 1,400; AID 488859; in the data active means inhibition above about 45%; inconclusive means no clear call, values can overlap the other calls
Active calls of the source: *; i = inactive; ? = inconclusive; nt = no result shown. Rows were chosen to be rich in hits. Some 2.5% of all compounds tested hit in one or more screens of this group.

SMILES	MEKK2 WT-MEK5	Rce1 inhib	MEKK3 PB1 HTS	UBC13 inh	MEKK2 mut-MEK5	Casp3 UBC13 ctr	UBC13 conf
C[C@@H]1O[C@@H](O[C@H]2[C@H](Oc3cc(O)c4c(c3)O[C@H](c3ccc(O)cc3)CC4=O)O[C@H](CO)[C@@H](O)[C@@H]2O)[C@H](O)[C@H](O)[C@H]1O	80	i	92	95*	4	-7	98*
CC(NC(=O)c1ccccc1NC(=O)CSc1nnnn1C)c1ccccc1 (stereo unspecified)	109	i	106	5	7	nt	nt
Cc1ccc(C(=O)N/C(=C\c2ccccc2)C(=O)OCc2ccccc2)cc1	87	i	98	0	-6	nt	nt
CCCn1c2ccccc2c2nc3ccccc3nc21	93	i	99	47*	-1	5	41
CN(C)CCCNC(=O)c1ccc(-c2cc(O)c3ncccc3c2)cc1	nt	nt	nt	112*	nt	2	118*
O=C(NC(=S)Nc1ccccc1N1CCN(C(=O)c2ccccc2)CC1)c1cccs1	94	i	100	-4	-3	nt	nt
C#CCOCCOCCOCCNc1nc(N2CCN(C(=O)CCCCCCCCCCNC(=O)Cn3cc(CCCCCN)nn3)CC2)nc(N2CCN(C(=O)CCCCCCCCCCNC(=O)Cn3cc(C[C@@H](C)O)nn3)CC2)n1	nt	nt	nt	114*	nt	-2	114*
CCc1nc2ccccc2c(C(=O)OCCN2C(=O)c3ccccc3C2=O)c1C	103	i	104	52*	13	-3	70*
Nc1nc(N)c2cc(Sc3ccc4ccccc4c3)ccc2n1	157*	i	99	50*	26	3	37
CC(C)=CCc1c(-c2ccc(O)cc2O)oc2cc3c(c(O)c2c1=O)C=CC(C)(C)O3	98	i	103	50*	0	0	2
C[C@@H]1O[C@@H](Oc2c(-c3cc(O)c(O)c(O)c3)oc3cc(O)cc(O)c3c2=O)[C@H](O)[C@H](O)[C@H]1O	98	i	103	50*	4	-5	17
Cc1c(NC(=O)CSc2nnc3c4ccccc4n(CCc4ccccc4)c3n2)c(=O)n(-c2ccccc2)n1C	104	i	103	-10	6	nt	nt
CCNC(=O)c1ccccc1NC(=O)c1cccc(S(=O)(=O)N2CCC(C)CC2)c1	102	i	100	67*	2	-2	75*
CC/C(=C(\c1ccccc1)c1ccc(OCCN(C)C)cc1)c1ccccc1	nt	i	nt	78*	nt	-1	65*
Cc1ccc2c(c1)c1nc3ccccc3nc1n2C	101	i	104	53*	8	8	16
CCn1cc(C(=O)N2CCCC(CO)(Cc3ccccc3C)C2)cn1 (stereo unspecified)	101	i	97	7	1	nt	nt
Cc1ccc(NC(=O)CN2CCN(CCN=CC3=C(O)CC(c4ccc(C)cc4)CC3=O)CC2)cc1 (stereo unspecified)	102	i	94	24	-3	nt	nt
NC(=O)CCCn1c(C(=O)c2cc(Cl)c(N)c(Cl)c2)c2ccc([N+](=O)[O-])cc2[n+]1[O-]	nt	i	nt	82*	nt	1	78*
CN(CC(=O)Nc1cc(Cl)ccc1C#N)C1CCS(=O)(=O)C1 (stereo unspecified)	nt	nt	nt	-5	nt	nt	nt
CCc1ccc(OCC(=O)NNC(=O)c2cnccn2)c(Br)c1	110	i	107	53*	8	4	41
COc1ccc(C)cc1NC(=O)c1cc(S(=O)(=O)N2CCOCC2)cn1C	93	i	99	3	4	nt	nt
CCOC(=O)c1cc2c(N)c(C(=O)c3ccc(Br)cc3)sc2[nH]c1=O	77	i	77	-8	-7	nt	nt
